Assay results reported in PubChem BioAssay AID1159580 (chemical genetic matrix, 2015).
The whole screen tested about 5,500 compounds, of which about 2,000 (36%) were called active. About 18% were inconclusive and are not listed. No stated cut-off is given here; in the data, active means normalized growth mostly below about 0.91 (no sharp cut-off); inconclusive means no clear call, values can overlap the other calls; inactive means mostly above about 0.92. Some of the results follow.

Test: chemical genetic growth profiling, strain panel (AID 1159580);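 further: tested at 20 µM; growth read once vehicle control cultures reached saturation at 30 °C; 1 = growth at the plate median or of vehicle wells; lower values mean less growth of the strain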
Conditions: growth OD

Measured: normalized growth

COc1ccc2c(=O)cc(-c3ccccc3OC)oc2c1
active: S. cerevisiae deletion strains, locus YAL013W, strain DEP1, active compounds read low 0.743 | S. cerevisiae deletion strains, locus YBR021W, strain FUR4, active compounds read low 0.797 | S. cerevisiae deletion strains, locus YDL192W, strain arf1, active compounds read low 0.763 | S. cerevisiae deletion strains, locus YDR101C, strain arx1, active compounds read low 0.883 | S. cerevisiae deletion strains, locus YDR318W, strain mcm21, active compounds read low 0.866 | S. cerevisiae deletion strains, locus YDR502C, strain sam2, active compounds read low 0.85 | S. cerevisiae deletion strains, locus YER155C, strain BEM2, active compounds read low 0.869 | S. cerevisiae deletion strains, locus YGL086W, strain mad1, active compounds read low 0.833 | S. cerevisiae deletion strains, locus YGL248W, strain PDE1, active compounds read low 0.825 | S. cerevisiae deletion strains, locus YGR078C, strain PAC10, active compounds read low 0.509 | S. cerevisiae deletion strains, locus YGR135W, strain pre9, active compounds read low 0.812 | S. cerevisiae deletion strains, locus YGR252W, strain gcn5, active compounds read low 0.716 | S. cerevisiae deletion strains, locus YHR030C, strain SLT2, active compounds read low 0.539 | S. cerevisiae deletion strains, locus YHR129C, strain ARP1, active compounds read low 0.849 | S. cerevisiae deletion strains, locus YHR200W, strain rpn10, active compounds read low 0.895 | S. cerevisiae deletion strains, locus YIL066C, strain RNR3, active compounds read low 0.819 | S. cerevisiae deletion strains, locus YIR030C, strain dcg1, active compounds read low 0.905 | S. cerevisiae deletion strains, locus YJL095W, strain BCK1, active compounds read low 0.437 | S. cerevisiae deletion strains, locus YJR043C, strain POL32, active compounds read low 0.778 | S. cerevisiae deletion strains, locus YKR001C, strain vps1, active compounds read low 0.709 | S. cerevisiae deletion strains, locus YLR039C, strain RIC1, active compounds read low 0.642 | S. cerevisiae deletion strains, locus YLR268W, strain sec22, active compounds read low 0.767 | S. cerevisiae deletion strains, locus YLR330W, strain CHS5, active compounds read low 0.629 | S. cerevisiae deletion strains, locus YLR342W, strain FKS1 (second series), active compounds read low 0.716 | S. cerevisiae deletion strains, locus YLR371W, strain rom2, active compounds read low 0.728 | S. cerevisiae deletion strains, locus YLR418C, strain cdc73, active compounds read low 0.468 | S. cerevisiae deletion strains, locus YML032C, strain rad52, active compounds read low 0.879 | S. cerevisiae deletion strains, locus YMR223W, strain ubp8, active compounds read low 0.831 | S. cerevisiae deletion strains, locus YMR307W, strain GAS1, active compounds read low 0.49 | S. cerevisiae deletion strains, locus YNL128W, strain TEP1, active compounds read low 0.708 | S. cerevisiae deletion strains, locus YNL233W, strain BNI4, active compounds read low 0.632 | S. cerevisiae deletion strains, locus YNL307C, strain MCK1, active compounds read low 0.526 | S. cerevisiae deletion strains, locus YNR052C, strain pop2, active compounds read low 0.914 | S. cerevisiae deletion strains, locus YOL006C, strain TOP1, active compounds read low 0.484 | S. cerevisiae deletion strains, locus YOL147C, strain pex11, active compounds read low 0.874 | S. cerevisiae deletion strains, locus YOR144C, strain elg1, active compounds read low 0.916 | S. cerevisiae deletion strains, locus YOR184W, strain ser1, active compounds read low 0.671 | S. cerevisiae deletion strains, locus YPL241C, strain CIN2, active compounds read low 0.918 | S. cerevisiae deletion strains, locus YPR163C, strain tif3, active compounds read low 0.748 | S. cerevisiae deletion strains, locus YPR167C, strain met16, active compounds read low 0.902 | S. cerevisiae deletion strains, strain wtn01, active compounds read low 0.802 | S. cerevisiae strains, strain wild type, active compounds read low 0.589
inactive: S. cerevisiae deletion strains, locus YBR229C, strain ROT2, active compounds read low 0.97 | S. cerevisiae deletion strains, locus YCL029C, strain bik1, active compounds read low 0.946 | S. cerevisiae deletion strains, locus YDL035C, strain GPR1, active compounds read low 0.865 | S. cerevisiae deletion strains, locus YDL074C, strain BRE1, active compounds read low 0.81 | S. cerevisiae deletion strains, locus YDL101C, strain DUN1, active compounds read low 0.933 | S. cerevisiae deletion strains, locus YDL185W, strain tfp1, active compounds read low 0.948 | S. cerevisiae deletion strains, locus YDR162C, strain NBP2, active compounds read low 0.843 | S. cerevisiae deletion strains, locus YDR388W, active compounds read low 0.934 | S. cerevisiae deletion strains, locus YER110C, active compounds read low 0.939 | S. cerevisiae deletion strains, locus YGL078C, strain dbp3, active compounds read low 0.934 | S. cerevisiae deletion strains, locus YHR079C, strain IRE1 (second series), active compounds read low 0.941 | S. cerevisiae deletion strains, locus YHR094C, strain hxt1, active compounds read low 0.961 | S. cerevisiae deletion strains, locus YIL073C, strain SPO22, active compounds read low 0.806 | S. cerevisiae deletion strains, locus YIL125W, strain kgd1, active compounds read low 0.938 | S. cerevisiae deletion strains, locus YJL134W, strain LCB3, active compounds read low 0.985 | S. cerevisiae deletion strains, locus YJL168C, strain set2, active compounds read low 0.941 | S. cerevisiae deletion strains, locus YJL187C, strain SWE1 (second series), active compounds read low 0.918 | S. cerevisiae deletion strains, locus YKL009W, strain mrt4, active compounds read low 0.947 | S. cerevisiae deletion strains, locus YKL068W, active compounds read low 0.963 | S. cerevisiae deletion strains, locus YKL085W, strain MDH1 (second series), active compounds read low 0.97 | S. cerevisiae deletion strains, locus YKL085W, strain MDH1, active compounds read low 0.97 | S. cerevisiae deletion strains, locus YLR058C, strain SHM2, active compounds read low 0.949 | S. cerevisiae deletion strains, locus YLR102C, strain apc9, active compounds read low 0.95 | S. cerevisiae deletion strains, locus YLR262C, strain YPT6, active compounds read low 0.65 | S. cerevisiae deletion strains, locus YML016C, strain PPZ1, active compounds read low 0.974 | S. cerevisiae deletion strains, locus YML124C, strain tub3, active compounds read low 0.94 | S. cerevisiae deletion strains, locus YMR078C, strain ctf18, active compounds read low 0.916 | S. cerevisiae deletion strains, locus YNL067W, strain RPL9B, active compounds read low 0.923 | S. cerevisiae deletion strains, locus YNL250W, strain rad50, active compounds read low 0.984 | S. cerevisiae deletion strains, locus YNL271C, strain bni1, active compounds read low 0.939 | S. cerevisiae deletion strains, locus YNL298W, strain CLA4, active compounds read low 0.912 | S. cerevisiae deletion strains, locus YNL322C, strain KRE1, active compounds read low 0.969 | S. cerevisiae deletion strains, locus YOL012C, strain htz1 0.811 | S. cerevisiae deletion strains, locus YOR061W, strain CKA2, active compounds read low 0.976 | S. cerevisiae deletion strains, locus YOR069W, strain VPS5, active compounds read low 0.957 | S. cerevisiae deletion strains, locus YOR136W, strain idh2, active compounds read low 0.931 | S. cerevisiae deletion strains, locus YOR316C, strain cot1, active compounds read low 0.958 | S. cerevisiae deletion strains, locus YPR119W, strain clb2, active compounds read low 0.941 | S. cerevisiae deletion strains, locus YPR141C, strain kar3, active compounds read low 0.96
